# PubChem BioAssay
# Active and inactive are the calls of the source.
# Experiments:
# [1] = E. coli DRC41 culture turbidity changes, primary screen, E. coli filamentation inducer project, strain DRC41, OD650, 48 h (AID 1152);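 also: E. coli MC1000 strain DRC41 lacking acrAB efflux pump and sulA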; details: E. coli DRC41 (acrAB sulA), higher = more signal, called active from +8 up or from −8 down
# [2] = small-molecule binders of probe aLefty1, primary screen, biochemical, small-molecule microarray, 635/667 nm fluorescence (AID 1153); details: higher = more signal;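 also: score merges spot fluorescence with signal-to-noise ratio from the scanned slide images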
# [3] = PSAC antagonists in infected red cells, primary screen, cell-based, P. falciparum Indochina, OD700, 1 h (AID 1154); details: P. falciparum Indochina infected RBC osmotic lysis, higher = more signal, called active from +8 up or from −8 down
# [4] = PSAC antagonists in infected red cells, primary screen, cell-based, P. falciparum Indochina, OD700, 2 h (AID 1155);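 also: lysis reports solute entry through the parasite surface anion channel PSAC; channel blockers reduce lysis of infected cells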; details: P. falciparum Indochina infected erythrocytes, osmotic lysis OD700; higher = more signal, called active from +8 up or from −8 down
# [5] = osmotic lysis modulators in infected erythrocytes, primary screen, PSAC antagonist project, cell-based, P. falciparum Indochina, OD700, 3 h (AID 1156); details: higher = more signal, called active from +8 up or from −8 down
# [6] = PSAC antagonists in infected red cells, primary screen, cell-based, P. falciparum Indochina, OD700, 18 h (AID 1157); details: P. falciparum Indochina infected erythrocytes, osmotic lysis OD700, 18 h; higher = more signal, called active from +8 up or from −8 down
# [7] = modulators of S6 phosphorylation in cells, primary screen, cell-based, A549, cytoblot, luminescence, serum-stimulated (AID 1158); details: A549 phospho-S6 cytoblot, 5 h, higher = more signal;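 also: serum-stimulated A549 lung adenocarcinoma cells; signal is phosphorylated S6 detected by cytoblot immunostaining with HRP secondary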
# [8] = biological target: NADPH oxidase 2 (Homo sapiens) (UniProt P04839); experiment: NOX2-dependent H2O2 signal modulators, primary screen, NOX inhibitor project, cell-based, HEK293-NOX2, PMA-stimulated, Amplex Red fluorescence (AID 1159); details: 45 min, higher = more signal, called active from +8 up or from −8 down; also: test concentration not given here
# Sequence of NADPH oxidase 2 (Homo sapiens) (P04839 whole entry, looked up): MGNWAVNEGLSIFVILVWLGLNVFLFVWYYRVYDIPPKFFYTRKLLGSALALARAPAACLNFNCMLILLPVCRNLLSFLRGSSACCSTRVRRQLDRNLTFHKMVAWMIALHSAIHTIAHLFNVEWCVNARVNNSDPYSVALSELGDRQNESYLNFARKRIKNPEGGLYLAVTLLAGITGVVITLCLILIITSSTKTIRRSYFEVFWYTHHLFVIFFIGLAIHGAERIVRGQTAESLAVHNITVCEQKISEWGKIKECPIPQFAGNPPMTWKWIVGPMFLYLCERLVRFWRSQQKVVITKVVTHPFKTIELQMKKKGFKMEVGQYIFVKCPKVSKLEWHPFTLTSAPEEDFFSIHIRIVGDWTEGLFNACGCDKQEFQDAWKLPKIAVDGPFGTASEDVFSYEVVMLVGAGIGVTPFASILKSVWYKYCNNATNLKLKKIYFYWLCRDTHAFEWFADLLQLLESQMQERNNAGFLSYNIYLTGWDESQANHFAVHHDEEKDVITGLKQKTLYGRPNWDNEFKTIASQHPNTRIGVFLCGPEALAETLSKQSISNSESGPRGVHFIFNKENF
# [9] = biological target: NADPH oxidase 4 (Homo sapiens) (UniProt Q9NPH5); experiment: NOX4-dependent H2O2 signal modulators, primary screen, NOX inhibitor project, cell-based, HEK293-NOX4, tetracycline-induced, Amplex Red fluorescence (AID 1160); details: 45 min, higher = more signal, called active from +8 up or from −8 down
# Sequence of NADPH oxidase 4 (Homo sapiens) (Q9NPH5 whole entry, looked up): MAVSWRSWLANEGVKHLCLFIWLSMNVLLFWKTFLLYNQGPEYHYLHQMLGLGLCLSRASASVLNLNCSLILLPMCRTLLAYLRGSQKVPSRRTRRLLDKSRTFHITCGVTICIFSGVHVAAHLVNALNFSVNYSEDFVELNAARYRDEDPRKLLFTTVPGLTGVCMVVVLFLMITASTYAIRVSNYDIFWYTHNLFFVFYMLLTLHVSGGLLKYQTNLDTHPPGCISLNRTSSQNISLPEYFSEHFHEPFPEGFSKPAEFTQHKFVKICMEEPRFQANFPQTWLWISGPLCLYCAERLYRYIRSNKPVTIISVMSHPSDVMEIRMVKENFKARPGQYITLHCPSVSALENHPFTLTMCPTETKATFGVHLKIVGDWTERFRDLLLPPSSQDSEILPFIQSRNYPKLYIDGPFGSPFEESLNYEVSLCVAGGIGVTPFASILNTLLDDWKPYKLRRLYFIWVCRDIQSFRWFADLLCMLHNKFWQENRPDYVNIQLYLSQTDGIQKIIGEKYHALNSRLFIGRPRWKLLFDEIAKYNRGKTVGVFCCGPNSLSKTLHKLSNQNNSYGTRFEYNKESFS
# [10] = biological target: NADPH oxidase 5 (Homo sapiens) (UniProt Q96PH1); experiment: NOX5-dependent H2O2 signal modulators, primary screen, NOX inhibitor project, cell-based, HEK293-NOX5, Amplex Red fluorescence (AID 1161); details: HEK293-NOX5, ionomycin, 45 min, higher = more signal
# Sequence of NADPH oxidase 5 (Homo sapiens) (Q96PH1 whole entry, looked up): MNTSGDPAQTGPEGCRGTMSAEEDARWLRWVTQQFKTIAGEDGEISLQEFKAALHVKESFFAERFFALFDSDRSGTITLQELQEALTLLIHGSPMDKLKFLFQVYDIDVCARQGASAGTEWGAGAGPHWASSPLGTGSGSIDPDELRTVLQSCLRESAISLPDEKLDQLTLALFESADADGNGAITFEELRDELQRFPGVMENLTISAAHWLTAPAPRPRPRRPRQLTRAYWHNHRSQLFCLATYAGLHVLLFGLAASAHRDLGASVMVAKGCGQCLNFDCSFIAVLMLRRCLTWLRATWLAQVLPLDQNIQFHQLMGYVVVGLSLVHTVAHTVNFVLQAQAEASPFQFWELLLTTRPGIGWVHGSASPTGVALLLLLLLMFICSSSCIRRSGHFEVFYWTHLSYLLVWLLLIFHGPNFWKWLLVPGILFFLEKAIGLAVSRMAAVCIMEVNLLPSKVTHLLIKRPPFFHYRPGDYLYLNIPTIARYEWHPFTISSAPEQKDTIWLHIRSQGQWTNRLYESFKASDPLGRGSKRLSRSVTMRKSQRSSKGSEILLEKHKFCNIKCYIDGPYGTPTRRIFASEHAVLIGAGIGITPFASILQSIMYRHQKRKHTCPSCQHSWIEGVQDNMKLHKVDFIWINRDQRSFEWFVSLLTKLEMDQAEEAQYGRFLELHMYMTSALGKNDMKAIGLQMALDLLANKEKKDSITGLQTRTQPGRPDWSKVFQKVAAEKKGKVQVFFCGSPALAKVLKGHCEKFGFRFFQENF
# [11] = A549 cell viability effects, profiling panel, calcein-AM fluorescence, 48 h, basal (AID 1162); details: higher = more signal; also: test concentration not given here
# [12] = adipocyte viability effects, profiling panel, cell-based, 3T3-L1 adipocytes, calcein-AM fluorescence, 48 h, basal (AID 1163); details: 3T3-L1 adipocytes viability, higher = more signal; also: test concentration not given here
# [13] = HepG2 cell viability effects, profiling panel, calcein-AM fluorescence, 48 h, basal (AID 1164); details: higher = more signal; also: test concentration not given here
# [14] = MM1S cell viability effects, profiling panel, calcein-AM fluorescence, 48 h, basal (AID 1165); details: higher = more signal;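 also: viability of MM1S multiple myeloma cells under basal unstimulated conditions; test concentration not given here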
# [15] = basal RPMI8226 viability, no added stimulus, profiling panel, cell-based, calcein-AM fluorescence, 48 h, PK04 Diversity Set (AID 1166); details: RPMI8226 myeloma viability, higher = more signal;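 also: cells grown under basal conditions without added stimulus; test concentration not given here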
# [16] = basal HepG2 mitochondrial membrane potential changes, profiling panel, cell-based, JC-1 fluorescence, 24 h, 100 nL compound (AID 1167); details: higher = more signal; also: test concentration not given here
# [17] = basal 3T3-L1 adipocyte mitochondrial potential changes, profiling panel, cell-based, JC-1 fluorescence, 3T3-L1 adipocytes, 24 h, 100 nL compound (AID 1168); details: JC-1 mitochondrial fluorescence, higher = more signal, called active from +8 up or from −8 down; also: test concentration not given here
# [18] = basal RPMI8226 mitochondrial membrane potential changes, profiling panel, cell-based, JC-1 fluorescence, 24 h, 100 nL compound (AID 1169); details: RPMI8226 myeloma, JC-1 mitochondrial potential fluorescence, higher = more signal; also: test concentration not given here
# [19] = basal MM1S mitochondrial membrane potential changes, profiling panel, cell-based, JC-1 fluorescence, 24 h, 100 nL compound (AID 1170); details: higher = more signal; also: test concentration not given here
# [20] = A549 lung cancer cell viability effects, profiling panel, resazurin fluorescence, 24 h, PK04 Diversity Set (AID 1171); details: higher = more signal, called active from +8 up or from −8 down; also: test concentration not given here
Compound,z-score [1],composite z-score [2],z-score [3],z-score [4],z-score [5],z-score [6],z-score [7],z-score [8],z-score [9],z-score [10],z-score [11],z-score [12],z-score [13],z-score [14],z-score [15],z-score [16],z-score [17],z-score [18],z-score [19],z-score [20]
CO[C@@H]1COC(=O)CC=C[C@@H](C)[C@@H]2C=C[C@H](O)[C@@H](COC(=O)CCC[C@H]1C)O2,-0.457 (inactive),0.425,-0.977 (inactive),-1.66 (inactive),-0.184 (inactive),-2.26 (inactive),0.49,-0.521 (inactive),0.319 (inactive),0.312,0.438,-0.717,-0.101,-0.567,0.403,-0.016,-0.546 (inactive),-0.347,-1.23,-0.165 (inactive)
CCCCc1nc2c(c3c1C[C@H](C)OC3)CN(CCC(C)C)CC2,-0.192 (inactive),-0.106,1.35 (inactive),0.977 (inactive),0.816 (inactive),0.589 (inactive),0.171,0.35 (inactive),0.315 (inactive),0.776,1.25,-0.11,0.597,0.411,-1.35,2.01,-0.836 (inactive),-0.0883,0.301,0.6 (inactive)
CC=CC1=C(CO)[C@H](O)[C@H]2O[C@H]2[C@H]1O,-0.147 (inactive),-0.45,-0.528 (inactive),-0.52 (inactive),-0.382 (inactive),-0.342 (inactive),0.318,1.94 (inactive),-1.82 (inactive),-0.768,-0.286,0.292,-0.408,0.0314,-0.054,-0.722,0.382 (inactive),0.635,0.677,-0.482 (inactive)
COc1ccccc1CN1C(=O)c2ccccc2[C@@]2(Cc3ccccc3N(C(C)C)C2=O)[C@@H]1c1ccc(CO)cc1,1.74 (inactive),0.0371,0.0937 (inactive),-0.756 (inactive),-0.964 (inactive),-0.876 (inactive),1.79,-0.437 (inactive),0.215 (inactive),1.04,0.212,0.423,1.29,-0.19,0.931,0.881,0.576 (inactive),0.563,0.374,-1.64 (inactive)
COCC(=C=CC[C@@H](O)c1ccccc1OCCO)CCO,0.825 (inactive),-0.0501,2.69 (inactive),-0.0233 (inactive),0.454 (inactive),0.16 (inactive),0.613,1.64 (inactive),0.992 (inactive),-0.132,1.31,0.177,0.792,0.699,0.551,0.429,0.432 (inactive),-0.631,0.918,0.675 (inactive)
CC(C)(C)N1C(=O)[C@H]2[C@H]3[C@H](O)[C@H](O)CC(=NO[C@@H]4O[C@H](CO)[C@@H](O)[C@H](O)[C@H]4O)[C@@H]3CC[C@H]2C1=O,0.383 (inactive),-0.147,1.13 (inactive),0.0656 (inactive),-0.689 (inactive),0.106 (inactive),-0.345,1.01 (inactive),-0.022 (inactive),-2.07,-0.504,0.346,0.302,-0.739,-0.666,-2.11,-0.404 (inactive),-0.018,-1.03,-0.461 (inactive)
C[C@H]1CC[C@@H](C(=O)O)N[C@@H]1c1ccc(C#CCN(C)C)cc1,0.883 (inactive),-0.231,0.167 (inactive),-0.219 (inactive),0.274 (inactive),-0.0947 (inactive),0.112,0.903 (inactive),-0.00118 (inactive),0.0715,0.683,0.398,0.777,0.601,-0.338,0.984,0.461 (inactive),-0.562,0.921,0.413 (inactive)
CO[C@@H]1COC(=O)[C@@H]2CCCN2C(=O)[C@@H](C)COC(=O)[C@H](COCc2ccccc2)NC(=O)CC=C[C@H]1C,-2.21 (inactive),-0.111,0.553 (inactive),0.367 (inactive),1.29 (inactive),0.441 (inactive),-0.493,-0.363 (inactive),-0.643 (inactive),-0.159,-0.427,0.169,-1.5,-0.329,-0.0455,-0.152,-1.02 (inactive),-0.156,-0.683,-0.366 (inactive)
O=C(NN=C1C[C@@H](O)[C@@H](O)[C@@H]2[C@@H]3C(=O)N(c4cccc(Oc5ccccc5)c4)C(=O)[C@@H]3CC[C@@H]12)OCc1ccccc1,-0.385 (inactive),0.101,2.57 (inactive),0.237 (inactive),1.09 (inactive),0.0572 (inactive),-0.818,1.05 (inactive),-2.06 (inactive),0.134,0.359,0.51,-0.492,-0.0408,-0.238,-0.659,-0.0191 (inactive),0.682,0.615,0.413 (inactive)
CC(C)OC(=O)C=C1C[C@@H](c2ccc(C#N)cc2)O[C@@H](c2ccc(C#N)cc2)O1,0.197 (inactive),0.474,8.57 (active),0.848 (inactive),0.78 (inactive),0.439 (inactive),-0.342,-0.669 (inactive),-1.02 (inactive),-0.607,-0.301,0.538,-0.0099,-2.29,-0.69,-1.06,-0.195 (inactive),-0.462,-2.22,0.199 (inactive)
O=C1O[C@@H](c2ccccc2)[C@@H](c2ccccc2)N2[C@@H](c3ccc(OCCO)cc3)[C@]3(C(=O)Nc4ccc(C#CCCO)cc43)[C@@H](C(=O)N3CCCCCCC3)[C@H]12,0.974 (inactive),2.79,4.33 (inactive),1.27 (inactive),0.526 (inactive),0.737 (inactive),-0.178,1.6 (inactive),0.824 (inactive),1.08,0.819,1.02,0.874,0.206,0.269,0.523,-0.564 (inactive),-0.974,-0.399,0.932 (inactive)
COC(=O)[C@H](C)NC(=O)CCC1CC(OC(=O)NCc2cccc3ccccc23)CC2(CCCC(COC(=O)NCC3CCCCC3)O2)O1 (stereo not given in full),-0.484 (inactive),-0.325,0.994 (inactive),-0.35 (inactive),-0.555 (inactive),0.125 (inactive),-0.444,0.17 (inactive),0.236 (inactive),0.469,-0.332,-0.687,0.385,-0.875,0.913,1.38,-0.477 (inactive),-0.188,-0.652,0.458 (inactive)
O=C1c2ccccc2[C@@]2(Cc3ccccc3N(C3CC3)C2=O)[C@H](c2ccc(CO)cc2)N1Cc1ccccc1C(F)(F)F,-0.262 (inactive),0.566,0.949 (inactive),-0.28 (inactive),-0.31 (inactive),-1.41 (inactive),1.01,0.136 (inactive),-1.4 (inactive),-0.129,0.238,0.4,-0.772,0.306,-0.522,1.13,-0.474 (inactive),0.84,-1.56,0.164 (inactive)
COc1ccc(COC(=O)NN=C2C[C@@H](O)[C@@H](O)[C@@H]3[C@@H]4C(=O)N(Cc5ccc6c(c5)OCO6)C(=O)[C@@H]4CC[C@@H]23)cc1,0.306 (inactive),1.15,11.8 (active),0.801 (inactive),0.819 (inactive),-1.17 (inactive),1.27,-0.377 (inactive),0.343 (inactive),0.964,0.378,1.11,-0.273,-0.652,-0.0219,0.621,1.04 (inactive),-0.3,-1.61,0.0201 (inactive)
O=C1[C@H]2[C@H]3[C@H](O)[C@H](O)CC(=NOC[C@@H](O)COCc4ccco4)[C@H]3CC[C@H]2C(=O)N1c1cccc(Oc2ccccc2)c1,0.66 (inactive),-0.353,3.18 (inactive),1.15 (inactive),1.28 (inactive),0.795 (inactive),0.404,-2.98 (inactive),1.31 (inactive),-0.185,1.26,0.01,-0.463,0.511,0.977,0.526,0.994 (inactive),0.682,-1.2,0.26 (inactive)
Cc1cc(C)c(-c2cc([C@H](C)ON=C3[C@H]4CCn5c(=O)n(-c6ccccc6)c(=O)n5[C@H]4[C@H](O)[C@@H]4O[C@H]34)on2)c(C)c1,-0.0555 (inactive),0.218,1.43 (inactive),0.322 (inactive),0.347 (inactive),0.391 (inactive),-0.914,0.0599 (inactive),0.68 (inactive),-0.114,-0.605,-0.91,-0.887,-2.95,-3.87,0.668,-0.803 (inactive),-1.24,-2.39,-0.776 (inactive)
O=C1[C@H]2[C@H]3[C@H](O)[C@H](O)CC(=NO[C@@H]4O[C@H](CO)[C@@H](O)[C@H](O)[C@H]4O)[C@@H]3CC[C@H]2C(=O)N1Cc1ccc2c(c1)OCO2,-0.161 (inactive),-0.0016,5.54 (inactive),0.373 (inactive),1.3 (inactive),0.404 (inactive),0.117,-0.486 (inactive),0.295 (inactive),-0.163,-0.575,1.13,-0.874,-0.778,-1.06,0.221,-1.34 (inactive),-0.981,0.386,0.159 (inactive)
CC(=O)OC[C@H]1O[C@H](CC=NOC[C@@H](C)[C@H](OCc2ccccc2)C(C)C)C=C[C@@H]1OC(C)=O,-0.0083 (inactive),-0.101,1.25 (inactive),0.766 (inactive),0.712 (inactive),0.343 (inactive),-0.0212,-0.401 (inactive),-0.344 (inactive),-2.35,-0.878,-0.612,-1.02,-0.886,0.128,-0.713,-1.71 (inactive),1.17,-0.482,0.286 (inactive)
